90 compounds from publication PMC4336329 (PLoS ONE, 2015) can be followed below.

Each structure is given as a SMILES string. Screen size: about 310,000 compounds; about 14,000 (4.5%) showed an effect of 50% or more. Effects have a minus sign here. For the sample, strong results were picked, then their nearest neighbours and some compounds at random.
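Also: peak tail current of the secondary pulse compared with the same well before compound.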

For the experiment, the target named is human ether-à-go-go-related gene (hERG) potassium channel (human, UniProt Q12809). The experiment is described as follows: primary screen, population patch clamp on CHO cells stably expressing hERG; higher = less effect of the substance.
Sequence of human ether-à-go-go-related gene (hERG) potassium channel (Q12809 whole entry, looked up): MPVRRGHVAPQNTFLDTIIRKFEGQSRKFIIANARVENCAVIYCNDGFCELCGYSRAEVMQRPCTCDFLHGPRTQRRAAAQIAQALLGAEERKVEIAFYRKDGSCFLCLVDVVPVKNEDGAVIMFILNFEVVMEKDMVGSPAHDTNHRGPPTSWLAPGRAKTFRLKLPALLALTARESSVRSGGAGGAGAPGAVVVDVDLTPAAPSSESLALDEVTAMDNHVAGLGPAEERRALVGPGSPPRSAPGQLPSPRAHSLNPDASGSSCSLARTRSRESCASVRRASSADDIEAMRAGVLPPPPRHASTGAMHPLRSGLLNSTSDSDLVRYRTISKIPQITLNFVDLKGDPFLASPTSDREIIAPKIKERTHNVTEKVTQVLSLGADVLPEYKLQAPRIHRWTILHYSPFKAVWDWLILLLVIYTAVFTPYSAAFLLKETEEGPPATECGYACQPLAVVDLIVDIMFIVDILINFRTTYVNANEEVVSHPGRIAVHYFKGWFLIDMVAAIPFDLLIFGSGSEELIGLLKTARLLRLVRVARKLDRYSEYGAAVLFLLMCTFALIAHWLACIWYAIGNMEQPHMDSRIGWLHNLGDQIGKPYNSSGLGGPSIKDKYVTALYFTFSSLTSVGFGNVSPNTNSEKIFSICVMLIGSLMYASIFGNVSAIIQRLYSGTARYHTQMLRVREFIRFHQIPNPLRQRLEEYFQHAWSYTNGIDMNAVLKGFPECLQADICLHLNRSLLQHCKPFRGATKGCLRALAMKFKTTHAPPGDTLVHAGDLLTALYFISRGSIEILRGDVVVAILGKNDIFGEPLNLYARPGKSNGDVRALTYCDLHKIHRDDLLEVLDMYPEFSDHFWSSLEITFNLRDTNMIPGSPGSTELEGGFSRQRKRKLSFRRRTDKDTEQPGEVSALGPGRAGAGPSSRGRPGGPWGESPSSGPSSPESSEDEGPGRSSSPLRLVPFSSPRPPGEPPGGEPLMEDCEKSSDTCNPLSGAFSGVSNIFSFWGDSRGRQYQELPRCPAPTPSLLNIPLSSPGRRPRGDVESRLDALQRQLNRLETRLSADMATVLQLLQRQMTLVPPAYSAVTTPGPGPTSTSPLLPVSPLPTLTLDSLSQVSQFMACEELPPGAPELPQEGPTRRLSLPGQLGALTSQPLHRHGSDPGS
On to `COc1ccc(CC(=O)NCc2nnc(SCC(=O)Nc3nccs3)n2-c2ccccc2)cc1`, for which the “hERG current change (%, negative = inhibition) at 10uM” value amounted to 2.7%.
Regarding `Cc1ccccc1CN1CCN(S(=O)(=O)c2ccc(Cl)s2)CC1`, the “hERG current change (%, negative = inhibition) at 10uM” value was 3.24%.
For `Cc1ccc(N(CCC#N)C(=O)COC(=O)c2cc(C)oc2C)cc1`, the “hERG current change (%, negative = inhibition) at 10uM” value was found to be -15.3%.
On to `c1ccc(-c2oc3ncnc(NCCN4CCOCC4)c3c2-c2ccccc2)cc1`, for which the “hERG current change (%, negative = inhibition) at 10uM” value is listed as -21.3%.
The same measure for `Cn1cccc1Cc1nnc(SCC(=O)Nc2ccc(F)cc2F)n1-c1ccc(F)cc1`: -40.9%; for `CCc1nc(SCC(=O)NCCc2ccccc2)n[nH]1`: -3.42%; for `Clc1ccccc1OCCCCN1CCNCC1.O=C(O)C(=O)O`: 12.7%.
The same measure for `O=C(NC(=S)Nc1nc(-c2ccc([N+](=O)[O-])cc2)cs1)c1ccco1`: 16.5%; for `CCCCn1c(O)c(C=Nc2c(C)n(C)n(-c3ccccc3)c2=O)c(=O)[nH]c1=O`: 4.96%.
As for `Cc1ccc(N2CCCn3c2cc(C)c(C#N)c3=O)cc1C`, the “hERG current change (%, negative = inhibition) at 10uM” value is listed as -21.4%.
With `O=C(N/C(=C/c1cccnc1)C(=O)N1CCOCC1)c1ccco1`, the “hERG current change (%, negative = inhibition) at 10uM” value is 6.59%.
The result for `O=C1c2cccc3cccc(c23)C(=O)N1CCN1CCN(CC(O)COc2ccc3ccccc3c2)CC1` (stereo not drawn) reads -11.7%; that for `Cc1nn(-c2ccccc2)c(N2CCCC2)c1/C=C1\N=C(c2ccccc2)OC1=O`, 11.7%.
As for `CCOc1ccc(S(=O)(=O)NC(C)C(=O)NCc2ccc3c(c2)OCO3)cc1` (stereo not drawn), the “hERG current change (%, negative = inhibition) at 10uM” value is recorded as 2.83%.
The result for `O=C(O)Cc1sc(NCCc2ccccc2)nc1-c1ccc(F)cc1` reads 3.77%; that for `NC(=O)c1ccc(Oc2ncc(C(F)(F)F)cc2Cl)cc1`, -3.77%; that for `O=C(O)c1ccc(S(=O)(=O)c2ccccc2)cc1`, 11.5%.
The same measure for `Cc1ccc2c(c1)nnn2C1CCN(C(=O)C2CCCCC2)CC1`: -31.3%.
As to `Cc1nc2c(nnn2Cc2ccccc2)c(=O)n1-c1ccccc1`, the “hERG current change (%, negative = inhibition) at 10uM” value was found to be 0.475%.
With `Fc1ccccc1C1c2[nH]c3ccccc3c2CCN1Cc1ccoc1` (stereo not drawn), the “hERG current change (%, negative = inhibition) at 10uM” value is -51.7%.
In the case of `COc1cc(CCN)ccc1O.Cl`, the “hERG current change (%, negative = inhibition) at 10uM” value was found to be 15.1%.
The same measure for `N#C/C(=C/c1ccc(Sc2nc3ccccc3[nH]2)o1)c1cccc(Br)c1`: 21.3%; for `Cl.O=C(NCC(c1cccs1)N1CCOCC1)c1cc2ccccc2o1` (stereo not drawn): -15.7%.
As for `Cc1nc(N)nc(Nc2ccc(Cl)cc2)c1Br`, the “hERG current change (%, negative = inhibition) at 10uM” value is -7.99%.
On to `O=C(NCCc1ccccc1)c1ccccc1F`, for which the “hERG current change (%, negative = inhibition) at 10uM” value was 24.5%.
As to `CCSC1=N/C(=C\c2cccc(F)c2)C(=O)S1`, the “hERG current change (%, negative = inhibition) at 10uM” value stood at 10.4%.
Consider `CSc1ccc(CNCC2CCCO2)cc1.Cl` (stereo not drawn), for which the “hERG current change (%, negative = inhibition) at 10uM” value is 2.99%.
The result for `Cc1ccc(SCCC(=O)NCc2ccco2)cc1` reads -3.96%; that for `CCN(CC)S(=O)(=O)c1cccc(-c2nnc(SCC(N)=O)n2CCc2ccccc2)c1`, -37.3%.
The result for `CCOc1ccc(Nc2nc(N)nc(CSC(=S)N3CCOCC3)n2)cc1` reads -2%; that for `COc1ccc(N/C(C)=C2/C(=O)C(=O)N(CCO)C2c2ccc([N+](=O)[O-])cc2)cc1` (stereo not drawn), -67.3%; that for `O=C(NCCCN1CCCC1)c1ccc(CSCc2cccc(Cl)c2)o1`, -61.8%.
The same measure for `Cc1ccc(C(=O)NCC(=O)NC2CCC(C)CC2)s1` (stereo not drawn): 2.47%.
`COc1ccc2[nH]c3c(=O)n(/N=C/c4ccc(OC)c(CN5CCCC5)c4)c(C)nc3c2c1`: the “hERG current change (%, negative = inhibition) at 10uM” value is recorded as -45.3%.
Turning to `CCOC(=O)c1[nH]c(C)c(C(=O)N2CCc3c([nH]c4ccccc34)C2c2ccccn2)c1C` (stereo not drawn), the “hERG current change (%, negative = inhibition) at 10uM” value is reported as -0.347%.
The result for `Cc1nc2c(-c3ccccc3)c(C)nn2c(C)c1CCC(=O)NC(C)CCc1ccco1` (stereo not drawn) reads -66.6%.
The result for `CCOc1ccccc1NC(=O)CN1C(=O)C(=O)N(Cc2ccco2)C1=O` reads 8.17%; that for `COc1cccc(N2CCN(Cc3nc(N)nc(N4CCCc5ccccc54)n3)CC2)c1`, -45%; that for `CCN1CCN(C(=O)c2cc3c(s2)-c2c(C)cccc2OC3)CC1`, -17.8%.
Take `CCC(=O)Nc1sc2c(c1C(N)=O)CCC2`: the “hERG current change (%, negative = inhibition) at 10uM” value is given as -15.7%.
The same measure for `COc1ccc(-n2c(C)n[nH]c2=O)cc1OC`: 10.7%; for `Cc1noc(C)c1CSCC(=O)Nc1cc(Cl)ccc1N1CCCCC1`: 1.96%.
For `COC(=O)C1CCN(C(=O)Nc2ccccc2)CC1`, the “hERG current change (%, negative = inhibition) at 10uM” value was found to be 24.3%.
As to `Fc1ccc(CN2CCSCC2)cc1Br`, the “hERG current change (%, negative = inhibition) at 10uM” value was found to be -11.1%.
`CC1=CC(c2ccc(Cl)cc2)n2ncnc2N1` (stereo not drawn): the “hERG current change (%, negative = inhibition) at 10uM” value is listed as -9.02%.
With `O=C(CN1CCCCC1)N1CCCc2c1c(=O)oc1ccc(OCc3ccccc3)cc21`, the “hERG current change (%, negative = inhibition) at 10uM” value is given as -54.6%.
On to `CN(C)CCCn1c2c(c(SCC(=O)Nc3ccc4c(c3)OCO4)nc1=O)CCC2`, for which the “hERG current change (%, negative = inhibition) at 10uM” value was -10.7%.
`O=C(NCC1CC1)c1cc(-c2ccccc2)nn1CC1CC(c2cccc([N+](=O)[O-])c2)=NO1` (stereo not drawn): the “hERG current change (%, negative = inhibition) at 10uM” value is reported as -60.8%.
For the compound `CCOC(=O)Cc1csc(NC(=O)C(NC(=O)C2CCC(C)CC2)C(C)C)n1` (stereo not drawn), the “hERG current change (%, negative = inhibition) at 10uM” value is recorded as 23.5%.
The result for `O=C(Cc1ccccc1F)OCN1C(=O)c2ccccc2C1=O` reads 21.5%.
In the case of `O=C(NCC1CCCN(Cc2ccc3c(c2)OCCO3)C1)c1ccc2c(c1)OCO2` (stereo not drawn), the “hERG current change (%, negative = inhibition) at 10uM” value is on record as -18.8%.
In the case of `Cc1ccccc1C(=O)Nc1ccccc1NC(=O)c1ccccc1Br`, the “hERG current change (%, negative = inhibition) at 10uM” value is given as 25.4%.
The same measure for `COc1ccccc1-c1nc(C(=O)NCC2CCCO2)cc2c1[nH]c1ccccc12` (stereo not drawn): -29%; for `Cc1ccc2c(c1)nnn2C1CCN(CC(=O)NCc2ccccc2F)CC1`: -59.9%; for `O=C(Nc1ccccc1Cl)C1CCCN(c2ncnc3c2nc2n3CCCCC2)C1` (stereo not drawn): -59.4%.
Consider `CCCn1c(C)cc(/C=C(\C#N)C(=O)O)c1C`, for which the “hERG current change (%, negative = inhibition) at 10uM” value is 10.4%.
As to `COc1ccc(OCC(=O)Nc2nnc(C)s2)cc1`, the “hERG current change (%, negative = inhibition) at 10uM” value is on record as 9.71%.
The same measure for `CCN(CC)CCCn1c2c(c(SCC(=O)Nc3ccc(F)c(F)c3)nc1=O)CCC2`: -55.1%; for `CC(C)c1nnc(NC(=O)c2ccc(S(=O)(=O)N3CCOCC3)cc2)s1`: 6.52%; for `O=C(CCC(=O)N1CCOc2ccccc21)NCCCN1CCCCC1`: 7%.
The result for `O=C(NNc1nc(-c2ccccc2)c2cc(Br)ccc2n1)c1ccc(S(=O)(=O)N2CCCCC2)cc1` reads 8.26%; that for `Cc1sc2ncnc(N3CCN(S(=O)(=O)c4ccc(F)cc4)CC3)c2c1C`, -50.9%; that for `CCOc1ccccc1NC(=O)C(NCCN(C)C)c1ccccc1.O=C(O)C(=O)O` (stereo not drawn), -76.4%.
For the compound `COc1ccc(C(=O)N2C(=S)NC(=O)/C2=C\c2ccc(C)cc2)cc1`, the “hERG current change (%, negative = inhibition) at 10uM” value amounted to -2.42%.
The result for `O=C(CCC(=O)N1CCSc2ccccc21)Nc1ccc(F)cc1` reads -4.12%.
The result for `O=C(NCc1ccco1)c1ccc(Cl)c(S(=O)(=O)N2CCc3ccccc32)c1` reads -20.6%; that for `CC(c1nnnn1C(C)(C)C)N(Cc1cccnc1)Cc1ccccc1Cl` (stereo not drawn), -52.3%.
On to `COC(=O)c1cc(S(=O)(=O)N2CCN(c3ccc([N+](=O)[O-])cc3)CC2)c[nH]1`, for which the “hERG current change (%, negative = inhibition) at 10uM” value is on record as -53.9%.
The same measure for `COc1ccc(C(=O)Nc2cccc(/C=C(\CCC(=O)O)c3nc4ccccc4s3)c2)cc1`: 8.59%; for `Cc1ccc(NC(=O)CSc2nnc(C3COc4ccccc4O3)o2)c(Cl)c1` (stereo not drawn): 12.5%.
The same measure for `Clc1ccc(CN2CCN(c3ncccn3)CC2)cc1`: -4.03%.
The same measure for `Cc1ccccc1NC(=O)Cc1nc(-c2c[nH]c(C(=O)N3CCCC3)c2)cs1`: 4.63%.
For `CCOC(=O)CNS(=O)(=O)CCN1C(=O)c2ccccc2C1=O`, the “hERG current change (%, negative = inhibition) at 10uM” value was 1.65%.
The same measure for `CC(=O)Cn1ncc(N2CCCCC2)c(Cl)c1=O`: 17.8%; for `COc1cc(-c2nc(CN3CCCCC3CCNC(C)=O)c(C)o2)ccc1F` (stereo not drawn): -66.6%.
As for `CC(C)C(NC(=O)c1ccc(F)cc1)C(=O)Nc1cccnc1` (stereo not drawn), the “hERG current change (%, negative = inhibition) at 10uM” value is recorded as 0.585%.
The same measure for `O=C1CC2(CCN(S(=O)(=O)c3ccccc3F)CC2)Oc2ccccc21`: -84.6%; for `COc1ccccc1N1CCN(S(=O)(=O)/C=C/c2ccccc2)CC1`: -11.3%.
The result for `CCCCCCC1CC(C)(C(=O)C[NH2+]c2nncs2)OC1=O.[Br-]` (stereo not drawn) reads -66.3%; that for `O=C(c1ccc([N+](=O)[O-])cc1)N1CCC(n2nnc3cc(F)ccc32)CC1`, -71.9%.
The result for `CC(C)C[C@H](NC(=O)N1c2ccccc2NC(=O)[C@@H]1C(C)C)C(=O)N[C@@H](Cc1ccccc1)C(=O)O` reads -2.11%.
`CNC(C)C#Cc1ccc2c(=O)c3c(OC)cccc3oc2c1` (stereo not drawn): the “hERG current change (%, negative = inhibition) at 10uM” value was 0.579%.
The result for `CCCCN(C(=O)CSc1nnnn1C)C1CCS(=O)(=O)C1` (stereo not drawn) reads -28.1%.
For the compound `Cn1c(SCC(=O)Nc2ccccc2O)nnc1-c1ccco1`, the “hERG current change (%, negative = inhibition) at 10uM” value is reported as -27.4%.
In the case of `CCn1c(SCC(=O)Nc2cccc(NC(=O)c3ccco3)c2)nnc1-c1cccs1`, the “hERG current change (%, negative = inhibition) at 10uM” value is listed as -79.8%.
For `CCOc1ccccc1NC(=O)CCS(=O)(=O)c1ccc(OC)cc1`, the “hERG current change (%, negative = inhibition) at 10uM” value is on record as -0.411%.
As to `O=C(C1=NN(c2ccccc2)C2C(=O)N(c3cccc(Cl)c3)C(=O)C12)c1ccccc1` (stereo not drawn), the “hERG current change (%, negative = inhibition) at 10uM” value is reported as 1.55%.
`Cc1oc(-c2cccc(Cl)c2)nc1CN1CCCC(C(=O)NCCCN2CCOCC2)C1` (stereo not drawn): the “hERG current change (%, negative = inhibition) at 10uM” value turned out to be -28.1%.
The result for `CC(=O)c1cccc(NC(=O)C2CCCN(S(C)(=O)=O)C2)c1` (stereo not drawn) reads 8.02%; that for `Clc1ccc(N2CCN(Cc3ccco3)CC2)cc1`, -14.2%.
